{"source": "PubChem BioAssay AID651640", "about": "(Broad Institute, 2012)", "note": "Several values for one entry are separate records, joined by “and”; a condition that tells them apart may be missing. Equal entries are not always repeated. Screen size: about 350,000 compounds; about 6,000 (1.7%) were called active. Roughly 5% stayed inconclusive and do not appear here. Cut-off read from the data, not from the text of the source: active = CPE inhibition above about 20% (passing the limit was not always enough); inconclusive = no clear call, values can overlap the other calls; tested in BHK-21 cells. The list comes from a sample in which actives are over-represented; it also holds similar structures and randomly drawn compounds. Some structures have more than one record in an assay (separate samples or runs), and their calls can disagree."}
{"assay": "protection of cells from dengue 2 killing – plate reader, single concentration, primary screen (AID 651640);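 note: 0% = median of neutral control wells and 100% = median of positive control wells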", "conditions": "DENV2-infected cells, cytopathic effect rescue, at 9.99 µM, stronger effect = higher value"}
{"compound": "CO[C@@H]1CN(C)C(=O)c2cc(NS(=O)(=O)c3cn(C)cn3)ccc2OC[C@@H](C)N(CCC(F)(F)F)C[C@H]1C", "CPE inhibition": "-9.32% (inactive)"}
{"compound": "Cn1cnc(S(=O)(=O)N2C[C@@H]3N[C@H](C2)C3c2ccc(-c3ccccc3F)cc2)c1", "note": "(stereo partly drawn)", "CPE inhibition": "72.2% (active) and -4.36% (inactive)"}
{"compound": "O=C1NC[C@@H](c2ccccc2)OC(=O)[C@H](Cc2ccc(F)cc2)CC/C=C/C[C@H]1CC(=O)N(CCO)Cc1ccccc1", "CPE inhibition": "-5.29% (inactive)"}
{"compound": "C[C@@H]1CN([C@@H](C)CO)C(=O)c2cc(-c3cncnc3)cnc2O[C@@H]1CN(C)Cc1ccncc1", "CPE inhibition": "15% (inactive)"}
{"compound": "COC(=O)CN1C(=O)[C@H]2[C@@H](/C=C/c3ccccc3)N3C(=O)CN(Cc4ccccc4)C(=O)[C@@]3(Cc3ccccc3)[C@H]2C1=O", "CPE inhibition": "-11.1% (inactive)"}
{"compound": "Cc1ccccc1-c1ccc2c(c1)O[C@@H](CN(C)Cc1ccc(C(=O)O)cc1)[C@H](C)CN([C@H](C)CO)S2(=O)=O", "CPE inhibition": "0.324% (inactive)"}
{"compound": "C[C@H](CO)N1C[C@H](C)[C@@H](CN(C)S(=O)(=O)c2ccccc2)OCCCC[C@H](C)Oc2ccc(NC(=O)NC3CCCCC3)cc2C1=O", "CPE inhibition": "-3.62% (inactive)"}
{"compound": "C[C@@H]1CN([C@H](C)CO)C(=O)c2cccc(NS(=O)(=O)c3ccc(Cl)cc3)c2O[C@@H]1CN(C)C(=O)Nc1cccc2ccccc12", "CPE inhibition": "-5.49% (inactive)"}
{"compound": "COc1ccc2c3c([nH]c2c1)[C@@H](CO)N(C(=O)C1CC1)CC31CCN(Cc2nccs2)CC1", "CPE inhibition": "25.2% (active)"}
{"compound": "CC(=O)N1[C@H](CO)[C@H](c2ccccc2)C12CN(C(=O)c1ccccn1)C2", "CPE inhibition": "3.27% (inactive)"}
{"compound": "COC(=O)CN1C(=O)[C@H]2[C@@H](/C=C/c3ccccc3)N3C(=O)CN(CC4CC4)C(=O)[C@@]3(Cc3ccccc3)[C@H]2C1=O", "CPE inhibition": "51% (active)"}
{"compound": "C[C@H](O)C#Cc1ccc2c(c1)O[C@H](CN(C)Cc1ccccn1)[C@@H](C)CN([C@@H](C)CO)S2(=O)=O", "CPE inhibition": "3.01% (inactive)"}
{"compound": "COc1ccc(S(=O)(=O)N(C)C[C@H]2Oc3ccc(NC(=O)CCC(F)(F)F)cc3CC(=O)N([C@H](C)CO)C[C@@H]2C)cc1", "CPE inhibition": "15.8% (inactive)"}
{"compound": "C/C=C\\C=C\\C(=O)N1CC2(CC(c3cccc(NC(=O)/C(C)=C\\C)c3)=NO2)C[C@H]1C(N)=O", "note": "(stereo partly drawn)", "CPE inhibition": "11.7% (inactive)"}
{"compound": "CCN(C[C@H]1[C@H](c2ccc(-c3ccccc3)cc2)[C@H](CO)N1CC1CC1)C(C)=O", "CPE inhibition": "-11.4% (inactive)"}
{"compound": "O=C(Cc1ccncc1)N1C[C@@H]2N[C@H](C1)C2c1ccc(-c2ccc(F)cc2)cc1", "note": "(stereo partly drawn)", "CPE inhibition": "21.5% (active)"}
{"compound": "COc1ccc(S(=O)(=O)N(C)C[C@@H]2OCCCC[C@H](C)Oc3ccc(NC(=O)NC4CCCCC4)cc3C(=O)N([C@H](C)CO)C[C@H]2C)cc1", "CPE inhibition": "-9.88% (inactive)"}
{"compound": "O=C(c1cccc(F)c1)N1C[C@H]2[C@@H](c3ccccc31)[C@@H](CO)N2C(=O)Cc1ccccc1", "CPE inhibition": "-5.94% (inactive)"}
{"compound": "Cc1nc(SCc2ccc(F)cc2)c([N+](=O)[O-])[nH]1", "CPE inhibition": "70.9% (active)"}
{"compound": "C/C=C/c1ccccc1[C@H]1[C@@H](C#N)N(c2nc(CC)cs2)[C@@H]1CO", "CPE inhibition": "-4.18% (inactive)"}
{"compound": "CC1(C)CN(Cc2cccnc2)C(=O)[C@H]1CC(=O)Nc1ccc(Br)cc1", "CPE inhibition": "30.1% (active)"}
{"compound": "O=S(=O)(c1ccc(F)cc1)N1CCCCN2[C@H](C1)[C@H](c1ccc(C3=CCCCC3)cc1)[C@@H]2CO", "CPE inhibition": "-4.44% (inactive)"}
{"compound": "CC(=O)N[C@@H]1CC[C@@H](CCNC(=O)C2CC2)O[C@H]1CO", "CPE inhibition": "1.82% (inactive)"}
{"compound": "CC(C)(C)OC(=O)C[C@@H]1C/C=C\\C[C@@H](CC(=O)N[C@H](CO)Cc2ccccc2)C(=O)NCCOC1=O", "CPE inhibition": "-7.88% (inactive)"}
{"compound": "C[C@@H]1CCCCO[C@@H](CN(C)S(=O)(=O)c2cn(C)cn2)[C@@H](C)CN([C@@H](C)CO)C(=O)c2cc(NC(=O)NC3CCCCC3)ccc2O1", "CPE inhibition": "7.41% (inactive)"}
{"compound": "CCN1C(=O)N[C@@H](CCc2ccccc2)C(C(=O)OC)=C1C", "CPE inhibition": "-5.47% (inactive)"}
{"compound": "COc1ccc(NC(=O)Nc2ccc3c(c2)C(=O)N([C@@H](C)CO)C[C@@H](C)[C@@H](CN(C)Cc2ccncc2)OCCCC[C@@H](C)O3)cc1", "CPE inhibition": "-9.1% (inactive)"}
{"compound": "CC1CC(C)(C)NC(=S)N1CCC(=O)N1CCN(Cc2ccccc2)CC1", "note": "(stereo not drawn)", "CPE inhibition": "16.6% (inactive)"}
{"compound": "C[C@H]1CN([C@@H](C)CO)C(=O)c2cccc(NC(=O)Nc3ccc(C(F)(F)F)cc3)c2O[C@H]1CN(C)CC1CCCCC1", "CPE inhibition": "-8.84% (inactive)"}
{"compound": "Nc1[nH]c(C(=O)c2ccc(Br)cc2)c(-c2ccc3c(c2)OCO3)c1C(=O)NCCc1c[nH]c2ccccc12", "CPE inhibition": "9.1% (inactive)"}
{"compound": "CN(Cc1ccccc1F)C[C@H]1[C@@H](c2ccccc2)[C@@H](CO)N1S(C)(=O)=O", "CPE inhibition": "-1.35% (inactive)"}
{"compound": "COC(=O)CCCCCCC(=O)Nc1ccc(C2OC(CSc3nc(-c4ccccc4)c(-c4ccccc4)o3)CC(c3ccc([N+](=O)[O-])cc3)O2)cc1", "note": "(stereo not drawn)", "CPE inhibition": "-6.28% (inactive)"}
{"compound": "CCCCc1nc2cc(C(=O)NCCc3cnn(C)c3)ccc2o1", "CPE inhibition": "36% (active)"}
{"compound": "C[C@H](CO)N1C[C@H](C)[C@H](CN(C)Cc2ccccc2)OCCCC[C@H](C)Oc2ccc(NC(=O)c3ccccc3)cc2C1=O", "CPE inhibition": "-7.82% (inactive)"}
{"compound": "CCCCN(C)CCCNC(=O)c1cc(-c2cccs2)nc2ccccc12", "CPE inhibition": "41.4% (active)"}
{"compound": "COc1ccc(CN2[C@@H](CC(=O)O)c3cc(F)ccc3S2(=O)=O)cc1", "CPE inhibition": "-4.72% (inactive)"}
{"compound": "CO[C@@H]1CN(C)C(=O)c2ccc(NS(=O)(=O)c3ccc(Cl)cc3)cc2OC[C@H](C)N(C(=O)NC(C)C)C[C@H]1C", "CPE inhibition": "9.25% (inactive)"}
{"compound": "COc1ccccc1NC(=O)N(C)C[C@H]1Oc2cc(Br)ccc2S(=O)(=O)N([C@H](C)CO)C[C@@H]1C", "CPE inhibition": "10.7% (inactive) and 3.12% (inactive)"}
{"compound": "COc1ccc(NC(=O)Nc2ccc3c(c2)C(=O)N([C@@H](C)CO)C[C@@H](C)[C@@H](CN(C)C(=O)CCCN(C)C)OCCCC[C@@H](C)O3)cc1", "CPE inhibition": "-1% (inactive)"}
{"compound": "CC(C)CC(COCc1ccc(Cl)cc1)N1CCN(C(=O)c2ccc(C(F)(F)F)cc2)CCC1=O", "note": "(stereo not drawn)", "CPE inhibition": "49.9% (active)"}
{"compound": "CN1C(=O)c2cc(NC(=O)Cc3ccccc3)ccc2OC[C@H]2O[C@H](CC(=O)NCc3ccc(Cl)cc3)CC[C@H]21", "CPE inhibition": "-3.46% (inactive)"}
{"compound": "CCOC(=O)[C@H]1[C@H]2COc3cc(OC)ccc3[C@@H]2N2C(=O)CN(Cc3ccc(Cl)cc3)C(=O)[C@@]12C", "CPE inhibition": "-5.6% (inactive)"}
{"compound": "COCc1cn(CC[C@H]2CC[C@@H](NC(=O)Nc3ccc(OC)cc3)[C@@H](CO)O2)nn1", "CPE inhibition": "0.762% (inactive)"}
{"compound": "C[C@@H](NC(=O)C[C@@H]1CC[C@H]2[C@@H](COC[C@@H](O)CN2C(=O)Nc2cccc(F)c2)O1)c1ccccc1", "CPE inhibition": "4.9% (inactive)"}
{"compound": "C[C@@H]1CN([C@H](C)CO)S(=O)(=O)c2ccc(C#C[C@@H](C)O)cc2O[C@H]1CN(C)C(=O)C1CCCCC1", "CPE inhibition": "-8.28% (inactive)"}
{"compound": "Cc1noc(C)c1NC(=O)Nc1ccc2c(c1)CC(=O)N([C@H](C)CO)C[C@@H](C)[C@H](CN(C)S(=O)(=O)c1cccs1)O2", "CPE inhibition": "5.9% (inactive)"}
{"compound": "Cc1ccccc1S(=O)(=O)N1[C@H](C#N)[C@H](c2ccccc2)[C@@H]1CO", "CPE inhibition": "119% (active)"}
{"compound": "COc1ccc(S(=O)(=O)N(C)C[C@@H]2Oc3ccc(NC(=O)Nc4c(C)noc4C)cc3C(=O)N([C@H](C)CO)C[C@@H]2C)cc1", "CPE inhibition": "-4.21% (inactive) and 6.91% (inactive)"}
{"compound": "COCC(=O)N1CC2(C1)[C@@H](c1ccc(-c3cccc(F)c3)cc1)[C@@H](CO)N2C(=O)COC", "CPE inhibition": "-4.52% (inactive)"}
{"compound": "Cc1ccc(S(=O)(=O)N(Cc2cccc([N+](=O)[O-])c2)C(=O)N2CCN(C)CC2)cc1", "CPE inhibition": "56.8% (active)"}
{"compound": "C[C@H](CO)N1C[C@H](C)[C@H](CN(C)C(=O)Nc2cccc(Cl)c2Cl)OCc2ccccc2-c2ccccc2C1=O", "CPE inhibition": "-3.92% (inactive)"}
{"compound": "COCC(=O)N(C)C[C@@H]1Oc2cc(C#CCC(C)C)ccc2S(=O)(=O)N([C@@H](C)CO)C[C@@H]1C", "CPE inhibition": "-6.44% (inactive)"}
{"compound": "CCC(CO)Oc1cc(NCc2ccccc2)c2ncn(C3CCCC3)c2c1", "note": "(stereo not drawn)", "CPE inhibition": "64.4% (active)"}
{"compound": "CN(C)C(=O)c1cccc(-c2ccc3c(c2)[C@@H]2[C@@H](CCN2Cc2nccs2)[C@@H](CO)N3)c1", "CPE inhibition": "-14% (inactive)"}
{"compound": "Cc1ccccc1S(=O)(=O)N1[C@@H](C#N)[C@H](c2ccccc2)[C@@H]1CO", "CPE inhibition": "8.15% (inactive)"}
{"compound": "COc1ccc(CN(C)C[C@@H]2Oc3ccc(NC(=O)Nc4ccc(OC)cc4)cc3C(=O)N([C@H](C)CO)C[C@H]2C)cc1", "CPE inhibition": "-3.17% (inactive)"}
{"compound": "O=C(NCC[C@H]1CC[C@H](NC(=O)C2CC2)[C@@H](CO)O1)c1ccc(F)cc1", "CPE inhibition": "-6.48% (inactive)"}
{"compound": "CC1(c2ccc(Cl)cc2)NC(=O)N(CC(=O)c2ccc3c(c2)OCO3)C1=O", "note": "(stereo not drawn)", "CPE inhibition": "14.3% (inactive)"}
{"compound": "Cc1ccc(S(=O)(=O)N2[C@@H](c3cccc(Cl)c3)C(C(=O)O)=CC[C@H]2c2ccc(Cl)c(Cl)c2)cc1", "CPE inhibition": "40% (active)"}
{"compound": "CCN1CCN(CC(=O)c2cc(OC)c(OC)c(OC)c2)CC1", "CPE inhibition": "-1.76% (inactive)"}
{"compound": "Clc1cccc2c1C1CC2CCN1Cc1ccccc1", "note": "(stereo not drawn)", "CPE inhibition": "-7.07% (inactive)"}
{"compound": "O=C(COc1ccc2c3c(c(=O)oc2c1)CCCC3)NCC(O)c1ccccc1", "note": "(stereo not drawn)", "CPE inhibition": "3.96% (inactive)"}
{"compound": "CCCC(=O)Nc1ccc2c(c1)C(=O)N(C)C[C@@H](OC)[C@H](C)CN(C(C)=O)[C@H](C)CO2", "CPE inhibition": "4.44% (inactive)"}
